Screens as filed in PubChem BioAssay.
Nrf2 ARE act: activates Nrf2 signaling. AREc32 ARE-luciferase reporter (MCF7-derived line), luminescence, 24 h. Potency, µM (doses to about 46.1 µM), inactives show at the top dose activation, usual class: activators. 410,000 compounds, 0.31% hits; further: potency means the concentration at half of the fitted maximal effect; % of control where 0% means no effect; nearly all actives have a fitted effect of over 65% in size
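For detection, Steady-Glo was added and plates sat 30 min at RT; before that, AREc32_Fluc cells grown overnight in OPTI-MEM/5% FBS had been treated with 23 nL compound for 24 hr at 37 deg C.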
LDHA inh: blocks human lactate dehydrogenase A; P00338; purified LDHA, NADH/diaphorase-resazurin fluorescence; active compounds read low; activity change, % (values are at about 110 or 230 µM); 480,000 compounds, 0.15% hits; in the data active means activity change below about -30%; inconclusive means mostly about -25% to -30%;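 further: plate controls were DMSO wells for no effect and wells without enzyme for full effect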
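Resorufin fluorescence (ex540/em590), read at 0 and 20 min after diaphorase/resazurin addition, reports the NADH left after a 5 min room-temperature reaction of 2 nM human LDH5 with 0.06 mM NADH and 0.2 mM pyruvate.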
A549 tox-1: counter-screen for Nrf2 inhibitors: cytotoxicity in A549 cells. Potency, µM (doses to about 46 µM), for the others: at the top dose activity change, negative = cytotoxicity, most hits filed as inhibitors. A549 ARE-Fluc cells, CellTiter-Fluor viability, 18-24 h. 390,000 compounds, 0.16% hits. AID 504648; further: potency means the concentration at half of the fitted maximal effect; on the % scale 0 is the no-effect control and ±100 the full control effect
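A549 ARE-Fluc cells in 5% FBS OPTI-MEM, 5000 cells/well, rested 2 h then exposed to compounds in concentration-response for 18-24 h at 37 °C. Viability by CellTiter-Fluor fluorescence (Ex 405/Em 525) after 30 min; luciferase luminescence (BugLite, 15 min, RT) read afterwards.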
Nrf2 inh: blocks Nrf2 signaling. 360,000 compounds, 2.1% hits. AID 504444. Potency, µM (titrated, usually from 46 µM), inactives show at the top dose activity change, negative = inhibition, most hits filed as inhibitors. A549 ARE-Fluc reporter, luciferase luminescence, 18-24 h; further: potency means the concentration at half of the fitted maximal effect; on the % scale 0 is the no-effect control and ±100 the full control effect; nearly all actives have a fitted effect of over 60% in size
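Cells were seeded and rested 2 h, then exposed to compounds for 18-24 h. CellTiter-Fluor was read first as a viability measure. BugLite was added 15 min before the final luminescent read of ARE-luciferase activity in A549 cells.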
12-LOX inh: ALOX12 (human) lipoxygenase inhibition; AID 1671190; Potency, µM (top dose mostly 108 µM), for the others: top-dose activity change, negative = inhibition, hits mostly inhibitors; P18054; purified 12hLO, xylenol orange hydroperoxide absorbance; 580,000 compounds, 1.1% hits; further: potency means the concentration at half of the fitted maximal effect; on the % scale 0 is the no-effect control and ±100 the full control effect
Target sequence (P18054 whole entry, looked up): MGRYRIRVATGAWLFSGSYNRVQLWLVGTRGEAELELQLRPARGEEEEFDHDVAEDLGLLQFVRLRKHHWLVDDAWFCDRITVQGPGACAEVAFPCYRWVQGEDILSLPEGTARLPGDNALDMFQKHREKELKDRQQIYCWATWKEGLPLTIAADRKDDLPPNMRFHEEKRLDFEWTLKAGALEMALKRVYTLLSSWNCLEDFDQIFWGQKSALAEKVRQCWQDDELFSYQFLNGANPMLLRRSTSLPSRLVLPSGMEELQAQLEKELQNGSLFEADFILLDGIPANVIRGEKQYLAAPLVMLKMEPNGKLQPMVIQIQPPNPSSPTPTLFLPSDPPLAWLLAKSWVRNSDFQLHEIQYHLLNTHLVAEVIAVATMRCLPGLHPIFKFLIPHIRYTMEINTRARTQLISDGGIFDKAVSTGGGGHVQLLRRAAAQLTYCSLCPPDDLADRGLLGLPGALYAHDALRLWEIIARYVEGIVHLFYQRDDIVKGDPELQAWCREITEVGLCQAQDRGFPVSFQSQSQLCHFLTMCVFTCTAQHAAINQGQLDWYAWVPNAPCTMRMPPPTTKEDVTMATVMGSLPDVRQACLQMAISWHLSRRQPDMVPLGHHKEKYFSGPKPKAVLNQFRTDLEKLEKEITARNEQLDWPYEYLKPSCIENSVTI
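Purified human 12hLO (150 nM final) in 25 mM Hepes, 0.01% Triton X-100, pH 7.0 was preincubated 15 min at room temperature with compound. Then 40 uM arachidonic acid was added, 30 min. Hydroperoxide was read by Fe-XO absorbance ratio 573/405 nm.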
IDH1 R132H inh: inhibitors of human mutant IDH1 R132H. AID 602179. 390,000 compounds, 0.093% hits. IDH1-R132H enzyme, NADPH consumption, diaphorase/resazurin fluorescence. Potency, µM (doses to about 76.6 µM), without a hit: at the top dose activity change, negative = inhibition, actives largely listed as inhibitors. O75874; further: potency means the concentration at half of the fitted maximal effect; on the % scale 0 is the no-effect control and ±100 the full control effect; nearly all actives have a fitted effect of over 65% in size
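IDH1-R132H (0.5 ug/mL) preincubated 30 min with compound, then NADPH (0.016 mM) and alpha-KG (2 mM) added; 80 min at RT, pH 7.5. Remaining NADPH coupled via diaphorase/resazurin to fluorescence (540/590 nm); concentration-response curves normalized to no-enzyme control.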
FLuc counter 3: blocks purified firefly luciferase in Nrf2 counterscreen; shares compounds with Nrf2 inh; purified firefly luciferase, luminescence inhibition; Potency, µM (series often up to 57.5 µM), inactives show top-dose activity change, negative = inhibition, hits mostly inhibitors; 1,400 compounds, 4% hits; AID 720522; further: potency means the concentration at half of the fitted maximal effect; on the % scale 0 is the no-effect control and ±100 the full control effect; nearly all actives have a fitted effect of over 65% in size
A549 tox-2: toxic to A549 ARE-Fluc cells in Nrf2 counterscreen. A549 ARE-Fluc cells, cytotoxicity counterscreen. shares compounds with Nrf2 inh. 1,400 compounds, 2% hits. Potency, µM (titrated, usually from 46.1 µM), without a hit: at the top dose activity change, negative = cytotoxicity, actives largely listed as inhibitors;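 further: potency means the concentration at half of the fitted maximal effect; cells exposed to compounds for 18 to 24 hours; on the % scale 0 is the no-effect control and ±100 the full control effect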
Nrf2 ARE inh: Nrf2 inhibition confirmed, A549 ARE-luciferase; 1,400 compounds, 74% hits; Potency, µM (highest dose often 46.1 µM), inactives show at the highest dose activity change, negative = inhibition, actives largely listed as inhibitors; shares compounds with Nrf2 inh; AID 720524; A549 ARE-firefly luciferase reporter, luminescence; further: potency means the concentration at half of the fitted maximal effect; on the % scale 0 is the no-effect control and ±100 the full control effect; nearly all actives have a fitted effect of over 65% in size
Resorufin autofl: counter-screen for mutant IDH1 inhibitors: fluorescence interference. AID 623980. inhibition of signal, % at 51.2 µM. Resorufin detection reagent fluorescence interference, cell-free. 750 tested, under 10 active. shares compounds with IDH1 R132H inh;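 further: 0% = wells with normal resorufin and full inhibition = wells lacking resorufin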
IDH1 WT: wild-type IDH1 (human) inhibition counterscreen; shares compounds with IDH1 R132H inh; WT IDH1 enzyme, NADPH diaphorase/resazurin fluorescence; Potency, µM (highest dose often 115 µM), inactives show top-dose activity change, negative = inhibition, usual class: inhibitors; 750 compounds, 9% hits; AID 623995;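 further: potency means the concentration at half of the fitted maximal effect; 0% = full WT IDH1 enzyme control and full inhibition = no enzyme wells; nearly all actives have a fitted effect of over 55% in size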
mIDH1 confirm: confirmation of human mutant IDH1 inhibitors; 750 compounds, 83% hits; Potency, µM (titrated, usually from 76.6 µM), without a hit: at the highest dose activity change, negative = inhibition, actives largely listed as inhibitors; IDH1 R132H enzyme, NADPH diaphorase/resazurin fluorescence; shares compounds with IDH1 R132H inh; AID 624002; further: potency means the concentration at half of the fitted maximal effect; nearly all actives have a fitted effect of over 50% in size
Numbers without * were called inactive; ? = inconclusive; nt = no result given; ! = repeats disagree; [ ] = dose if it differs, or a comment. Shown are actives, neighbours in structure and some others; about 2.7% of the full set was active somewhere. Unless noted, the call rests on the fitted dose curve; in most records, active means well fitted curve in the direction sought with a large enough effect; inconclusive means small, poorly fitted or top-dose-only effect, or another doubt; inactive means no such curve, though single readings can be large; an effect the other way counts as inactive or inconclusive.

SMILES	Nrf2 ARE act	LDHA inh	A549 tox-1	Nrf2 inh	12-LOX inh	IDH1 R132H inh	FLuc counter 3	A549 tox-2	Nrf2 ARE inh	others
C[C@@H]1O[C@@H](O[C@H]2C[C@@H](O)[C@]3(CO)[C@@H]4C(CC[C@]3(O)C2)[C@@]2(O)CC[C@H](C3COC(=O)C3)[C@@]2(C)C[C@H]4O)[C@H](O)[C@H](O)[C@H]1O (stereo not given in full)	-2%	-8	?	0.21µM*	21%	13%	0%	?	1.2µM*
CC1OC(O[C@H]2C[C@@H](O)[C@]3(CO)[C@H]4[C@H](O)C[C@]5(C)[C@@H](C6=CC(=O)OC6)CC[C@]5(O)[C@@H]4CC[C@]3(O)C2)C(O)C(O)C1O (stereo not given in full)	nt	1	nt	nt	nt	nt	4%	?	0.037µM*
CC(=O)[C@H]1CC[C@H]2[C@@H]3CC=C4C[C@@H](OS(=O)(=O)O)CC[C@]4(C)[C@H]3CC[C@]12C	-1%	0	-4%	-9%	-13%	40µM*	nt	nt	nt	Resorufin autofl=10;IDH1 WT=-2%;mIDH1 confirm=40µM*
COc1ccc(F)c(CNCCc2c(C)[nH]c3ccc(OC)cc23)c1	nt	6	nt	nt	?	nt	nt	nt	nt
C#CC1(O)CCC2C3CCC4=C/C(=N/OCC(=O)NCC(=O)NC(C(=O)O)C(C)C)CC[C@]4(C)C3CC[C@@]21C (stereo not given in full)	2%	-6	3%	2.1µM*	?	6%	1%	-6%	6.5µM*
CCC1CCC(=O)O1 (stereo not given)	nt	nt	nt	nt	-3%[176 µM]	nt	nt	nt	nt
O=c1[nH]c(O)c(/C=C2/C=CC(c3cc(Cl)ccc3Cl)=N2)c(=O)[nH]1	0%	-6	-28%	?	-8%	29µM*	nt	nt	nt	Resorufin autofl=3;IDH1 WT=45µM*;mIDH1 confirm=11µM*
COc1cncc(CN2CCC3(CC2)C(=O)Nc2cc(Oc4ccccc4)c(OC)cc23)c1	nt	nt	nt	nt	10%	nt	nt	nt	nt
Cc1cc([N+](=O)[O-])c2ccccc2[n+]1[O-]	-2%	24	?	4.1µM*	?	16%	-21%	-8%	6.5µM*
CC(C)NS(=O)(=O)c1ccc2c(c1)oc(=O)n2C	0%	-1	?	9%	294%	0%	nt	nt	nt
CCN(CC)C(=O)c1ccc(NC(=O)Cn2nc(-c3ccccc3)c3ccccc3c2=O)cc1	nt	0	nt	nt	-13%	nt	nt	nt	nt
O=C1NC(=O)N(c2ccccc2)C(=O)/C1=C/C=C/c1ccco1	?	4	?	?	?	4%	nt	nt	nt
CC(C)N1CCN(Cc2ccco2)CC1	nt	16	nt	nt	-44%	nt	nt	nt	nt
Cn1cccc1/C=C1\C(=O)NC(=O)N(Cc2ccco2)C1=O	-1%	-5	1%	4%	?	1%	nt	nt	nt
C[C@H]1O[C@@H](O[C@H]2[C@@H](O)C[C@@H](O[C@H]3[C@@H](O)C[C@H](O[C@H]4CC[C@@]5(C)[C@H](CC[C@@H]6[C@@H]5CC[C@]5(C)[C@@H](C7=CC(=O)OC7)CC[C@]65O)C4)O[C@@H]3C)O[C@@H]2C)C[C@H](O)[C@@H]1O	nt	-12	nt	nt	nt	nt	1%	?	0.021µM*
ON1C2CCCCC2N(O)C1c1ccco1 (stereo not given)	nt	2	nt	nt	?	nt	nt	nt	nt
O=C1NC(=O)C(=Cc2ccc(-c3ccc(Cl)cc3)o2)C(=O)N1	3%	-9	-13%	?	nt	?	nt	nt	nt	Resorufin autofl=3;IDH1 WT=2%;mIDH1 confirm=40µM*
C=C1C(=O)O[C@@H]2C[C@@H](C)[C@@H]3C=CC(=O)[C@@]3(C)[C@@H](OC(=O)CC(=O)O[C@H]3[C@@H]4C(=C)C(=O)O[C@@H]4C[C@@H](C)[C@@H]4C=CC(=O)[C@]43C)[C@H]12	-3%	3	15µM*	2.6µM*	?	?	?	2.9µM*	2.1µM*	Resorufin autofl=9;IDH1 WT=-10%;mIDH1 confirm=?
C#CCN1CCN(Cc2ccc(OC)c(OC)c2)CC1	nt	-9	nt	nt	2%	nt	nt	nt	nt
CC1CCC/C=C/C2CC(O)CC2C(O)/C=C/C(=O)O1 (stereo not given)	0%	1	?	0.26µM*	0%	2%	3%	?	nt
CC(C)CN(CC(C)C)c1ccc(C=C2C(=O)NC(=S)NC2=O)cc1[N+](=O)[O-]	6%	-8	-9%	?	?	?	nt	nt	nt	Resorufin autofl=-3;IDH1 WT=-2%;mIDH1 confirm=40µM*
